# AGP1 TOR yeast = modulators of TOR pathway AGP1-GFP in S. cerevisiae. S. cerevisiae AGP1-GFP multiplex flow cytometry, 3 h; GFP as percent of DMSO wells. GFP response vs DMSO, % at 10 µM. 0.02% of 320,000 active. AID 2066;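 active means GFP response relative to DMSO above a set limit, near screen average plus 3 SD, cut at about 150% in these data; inconclusive means fewer than 70 cells counted for the yeast strain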;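 further: median GFP channel fluorescence of the gated AGP1 strain per well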
# Pemphigus Ab inh = human desmoglein-3 autoantibody binding inhibition. 0.48% of 310,000 active. binding (percent of control), % at 10 µM. DSG3-coupled beads, scFv-anti-DSG3-GFP binding, flow cytometry; active compounds read low. P32926;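 active means binding more than 3 SD below its plate's average and above zero; inconclusive means below that plate limit but binding exactly zero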;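 further: hits lower antibody fragment binding to DSG3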
# RPL19A TOR yeast = alters RPL19A-GFP fluorescence in TOR pathway yeast screen. S. cerevisiae RPL19A-GFP strain, flow cytometry, 3 h; active compounds read low. percent response vs DMSO, % at 10 µM. 0.3% of 330,000 active;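 active means percent response vs DMSO below 50%; inconclusive means fewer than 70 events counted for the yeast strain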;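 further: median channel GFP fluorescence of the barcoded RPL19A-GFP strain; ratio of sample median GFP to plate DMSO average so 100% = DMSO; lower means less RPL19A-GFP as with rapamycin TOR inhibition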
# MEP2 TOR yeast = yeast TOR pathway MEP2-GFP modulation | S. cerevisiae MEP2-GFP strain, flow cytometry GFP, 3 h; 100% = DMSO control level | GFP response vs DMSO, % at 10 µM | 0.51% of 330,000 active | AID 2016;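 active means GFP response versus DMSO above a set limit, roughly screen mean plus 3 SD, cut at about 180% in these data; inconclusive means fewer than 70 cells counted for a yeast strain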;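 further: median GFP fluorescence of the barcode-gated MEP2-GFP cells per well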
# LAP4 TOR yeast = alters LAP4-GFP fluorescence in TOR pathway yeast screen. 0.34% of 320,000 active. AID 2023. S. cerevisiae LAP4-GFP multiplex, flow cytometry GFP, 3 h; median GFP as percent of DMSO wells. GFP response vs DMSO, % at 10 µM;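 active means GFP response vs DMSO above a set limit, about the screen mean plus 3 SD, cut at about 150% in these data; inconclusive means under 70 cell events counted for the yeast strain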
# CIT2 TOR yeast = alters CIT2-GFP fluorescence in TOR pathway yeast screen | 0.065% of 320,000 active | GFP response vs DMSO, % at 10 µM | S. cerevisiae CIT2-GFP strain, flow cytometry, 3 h; 100 means same as DMSO wells;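 active means GFP response relative to DMSO above a set limit, near the screen mean plus 3 SD, cut at about 150% in these data; inconclusive means Fewer than 70 cells measured for a yeast strain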;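 further: ratio of well median GFP fluorescence to mean of DMSO wells on the plate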
# Numbers without * were called inactive; ? = inconclusive; . = not tested or not shown; [ ] = another dose, or the depositor's remark. Sampled rows, rich in hits. Any-hit rate of the full collection: about 1.2%.
SMILES,AGP1 TOR yeast,Pemphigus Ab inh,RPL19A TOR yeast,MEP2 TOR yeast,LAP4 TOR yeast,CIT2 TOR yeast
COC(=O)Cc1ccc(OCc2ccc(Cl)nc2)cc1,76,113,75,74,163*,57
COC(=O)NC1CCC(CC2CCC(NC(=O)OC)CC2)CC1 (configuration not stated),99,100,98,698*,212*,121
NC(=O)CSc1nc(N)c2c3c(sc2n1)CCCCC3,97,103,103,107,91,82
Cc1ccc(C)c(NC(=O)CSc2ncnc3nc[nH]c23)c1,95,.,91,93,91,94
Cc1ccc(N(C(=O)CNC(=O)c2ccco2)C(C(=O)NC2CCCCC2)c2cccnc2)cc1C (configuration not stated),100,98,99,87,93,95
O=C(Nc1ccccc1)OCCOc1ccccc1,98,91,98,104,114,87
Cc1ccc(NC(=O)CCn2cnc3ccccc3c2=O)cc1,103,103,98,98,95,89
COCCNc1nc(-c2cc(C)n(CCc3ccc(OC)cc3)c2C)cs1,93,89*,97,96,84,100
Cn1cc(C(=O)N2CCN(c3ccccn3)CC2)c(=O)c2cc(S(=O)(=O)N3CCOCC3)ccc21,114,110,107,103,106,108
CCC1(c2ccccc2)CN(C)C1=O (configuration not stated),.,104,.,.,.,.
CCn1cc([N+](=O)[O-])c(=O)c2cc(F)c(N3CCOCC3)cc21,?,110,61,255*[may fluoresce violet],65,?
CCOC(=O)c1cnc2c(C)c(Cl)ccc2c1Nc1ccc(S(=O)(=O)Nc2ncccn2)cc1,99,.,98,109,103,99
CN(C)/C=C/C(=O)/C=C/c1cn(-c2ncc(C(F)(F)F)cc2Cl)c2ccccc12,?,112,41*[may fluoresce violet],232*[may fluoresce violet],82,?
COCCCOc1ccnc(CS(=O)c2nc3ccccc3[nH]2)c1C (configuration not stated),78,106,101,95,117,73
COc1ccc(C(=O)Nc2ccc(C(=O)N3CCCCC3)cc2)cc1OC,16,85,50,355*[may fluoresce violet],83,?
COc1cccc(C(=O)Nc2ccc(NC(=O)Cc3ccccc3)cc2)c1,99,92*,103,93,84,96
CCCCOC(=O)c1ccc(NC(=S)NC(=O)c2c(Cl)cnn2CC)cc1,.,107,39*[may fluoresce violet],406*[may fluoresce violet],83,?
O=C(O)CCCCCNc1ccc2nsnc2c1[N+](=O)[O-],107,100,107,107,110,103
Cc1ccc(-c2nc(N)sc2CC(=O)OCC(=O)NCC2CCCO2)cc1 (configuration not stated),108,102,108,113,112,114
Cc1cc(C)c(NC(=S)NC(=O)c2ccc(-c3ccccc3)cc2)c(C)c1,94,41*,89,93,91,90
CC(/C=C/C(=O)c1ccc(C)cc1)=C\c1ccccc1,100,93,94,91,92,98
N#Cc1c(N)nc2c(c1-c1ccncc1)CCCCC2,?,101,54,817*[may fluoresce violet],80,?
Cc1ccc(C(=O)N2c3ccccc3NC(=O)C2C)cc1 (configuration not stated),102,99,103,247*,212*,.
CCOc1ccc2c(c1)c(C(C)=O)c(C)n2-c1ccccc1,.,106,35*[may fluoresce violet],628*[may fluoresce violet],99,?
O=C(CSc1nnc2ccccn12)Nc1ccc(S(=O)(=O)N2CCOCC2)cc1,98,89,102,103,100,98
SMILES,AGP1 TOR yeast,Pemphigus Ab inh,RPL19A TOR yeast,MEP2 TOR yeast,LAP4 TOR yeast,CIT2 TOR yeast
Cc1ccc(CC2CC(=O)N(Cc3ccco3)C2=O)cc1 (configuration not stated),93,96,96,92,191*,65
C=CCN1C(=O)CC(C(=O)NC)SC1=Nc1ccc(C(=O)OCC)cc1 (configuration not stated),102,99,103,109,98,98
Oc1cccc(-n2nnnc2SCc2ccccc2F)c1,104,100,95,103,.,95
C=CCn1c(SCC(N)=O)nnc1-c1cc(Br)ccc1O,96,104,93,93,87,94
O=C(CSc1cn[nH]n1)Nc1ccc(Cl)cc1Cl,?,96,52,239*[may fluoresce violet],76,?
CC(NC(=O)CSc1nc2sc3c(c2c(=O)n1-c1ccccc1)CCCC3)c1ccccc1 (configuration not stated),99,79*,99,103,103,92
Cc1cc(C)c2c(=N)c3ccccc3n(CCCCCCCCn3c4ccccc4c(=N)c4c(C)cc(C)nc43)c2n1,.,60,.,.,.,.
COc1ccccc1NC(=O)NCc1nc(-c2ccc(C(F)(F)F)cc2)no1,101,74*,100,98,100,100
N#CC1C(=O)NC(=O)CC12CCCCC2 (configuration not stated),.,94,.,.,.,.
O=C(O)C1Nc2c(O)cccc2C2C=CCC12 (configuration not stated),93,83*,105,140,104,134
O=C(CCCN1CCC(O)(c2ccc(Cl)cc2)CC1)c1ccc(F)cc1,78,53*,?,90,?,?
Cc1nn(-c2ccccc2)c(Cl)c1C(=O)NCC(C)C,100,105,96,99,98,99
COc1ccccc1C(=O)Nc1nsc(-c2ccccc2)n1,83,80,93,87,151*,79
O=C(c1ccc(Br)cc1)N(Cc1ccco1)C1CCS(=O)(=O)C1 (configuration not stated),?,95,20*[may fluoresce violet],161,88,?
O=c1c2ccccc2sn1-c1ccc(Cl)cc1Cl,.,61*,.,.,.,.
CCOC(=O)c1c(-c2ccccc2)c[nH]c1C,.,70*,.,.,.,.
NNc1ccc([N+](=O)[O-])c2[nH][nH]c(=O)c12,.,83*,.,.,.,.
COc1ccc(CCC(C)Nc2cccc(F)c2)cc1 (configuration not stated),102,110,96,101,109,91
O=C1NC(=Nc2ccccc2Cl)S/C1=C\c1cccc([N+](=O)[O-])c1O,80,117,97,102,80,102
